Test results reported in PubChem BioAssay (NCI).
The panel holds about 83,000 compounds, 20% with a hit somewhere; the sample as a whole holds those more often.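 96-well plates, one dose, 48 hours. Percent growth reported; active if below 10.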 Activity calls are given as the source filed them.

How the values were obtained:
Experiment in all cases: NCI-60 one-dose screen, 48 h (100 = growth as untreated, 0 = no growth, -100 = all killed)
Conditions in all cases: 10 µM unless noted
[1] = tested on: T-47D breast
[2] = tested on: MDA-MB-435 melanoma
[3] = tested on: SW-620 colon
[4] = tested on: MCF7 breast
[5] = tested on: HCT-116 colon
[6] = tested on: HCC-2998 colon
[7] = tested on: KM12 colon
[8] = tested on: BT-549 breast

Measured: growth

Cc1nc(N)sc1C(=O)NCCO
inactive: [1] 106% | [2] 128% | [3] 109% | [4] 98.2% | [5] 99.6% | [6] 168% | [7] 102%

COc1ccc(Oc2[nH]n(C3=Nc4ccccc4Sc4ccccc43)c(=O)c2C#N)cc1
inactive: [1] 92.8% | [8] 98.2% | [2] 101% | [4] 101% | [5] 93.5% | [6] 103% | [7] 104%

COC1=CC(c2ccc[nH]2)=N/C1=C\c1[nH]c(C)c(C(=O)CCCCC(=O)NC(C)(C)C)c1C
inactive: [1] 40.1% | [6] 30.5% | [7] 20.5%
active: [8] -11.2% | [2] 7.73% | [4] -15.1%

CC(C)CCCCCOC(=O)c1ccccc1SSc1ccccc1C(=O)OCCCCCC(C)C
inactive: [1] 89.6% | [2] 107% | [3] 101% | [4] 93.6% | [5] 98.5% | [6] 110% | [7] 106%

COc1ccc(/C(=C(\c2ccccc2)[N+](=O)[O-])c2ccc(OCCN3CCCC3)cc2)cc1
inactive: [1] 51.5% | [8] 74.2% | [2] 48.2% | [4] 37.4% | [5] 44.5% | [6] 80.8% | [7] 54.1%

CC(=O)N1CCN(CCNC(=O)n2cc(-c3ccncc3)c(-c3cc(O)cc(Cl)c3)n2)CC1
inactive: [1] 100% | [2] 49.3% | [3] 76.8% | [4] 93.4% | [5] 43.6% | [6] 122% | [7] 91.3%

C/C(=N\Nc1ccc(Cl)cn1)c1ccccn1
inactive: [2] 26.4% | [3] 27% | [6] 27% | [7] 20%
active: [8] 9.46% | [4] 3.89% | [5] 1.21%

COc1cc(-c2nn(-c3ccc(NC(=O)Nc4ccc(Cl)c(Cl)c4)cc3)cc2-c2ccncc2)ccc1Cl
inactive: [1] 47.5% | [2] 29.1% | [3] 35.2% | [4] 28.4% | [5] 13.4% | [6] 21.8% | [7] 16.1%

COc1cc2c(c(OC)c1OC)C(=O)CC(c1cccc(C(=O)Nc3cccc(Br)c3)c1)O2 (stereo unspecified)
inactive: [8] 63% | [2] 69.3% | [3] 95.4% | [4] 68.3% | [5] 58.1% | [6] 112% | [7] 71.2%

CC(=O)Nc1nc(C)c(C(=O)NNS(=O)(=O)c2ccccc2)s1
inactive: [1] 114% | [2] 125% | [3] 106% | [4] 110% | [5] 52.1% | [6] 105% | [7] 125%

CC(=O)Nc1nc(C)c(C(=O)N/N=C/N2CCOCC2)s1
inactive: [1] 102% | [2] 127% | [3] 107% | [4] 98.6% | [5] 93.8% | [6] 157% | [7] 105%

Nc1nc(-c2cccc(Br)c2)cc(-c2cc3ccccc3oc2=O)n1
inactive: [1] 83.2% | [2] 117% | [3] 105% | [4] 57.6% | [5] 85.5% | [7] 99.2%

N#Cc1c(N)nc(Nc2nc3ccccc3[nH]2)nc1-c1ccc(Cl)cc1
inactive: [1] 93.8% | [2] 106% | [3] 117% | [4] 86.9% | [5] 109% | [7] 109%

Cc1nc(NC(=S)Nc2ccc(F)cc2)sc1C(=O)NNC(=S)Nc1ccc(F)cc1
inactive: [1] 35.6% | [2] 71.5% | [3] 86.7% | [4] 72.2% | [5] 44.9% | [6] 68.4% | [7] 76.6%

N#Cc1c2cccnc2c2nnc3cc(Cl)c(Cl)cc3n12
inactive: [1] 25.9% | [2] 84.4% | [6] 13.4% | [7] 47.5%
active: [3] -39% | [4] 1.41% | [5] -73.1%

O=C(Nc1cccc(Cn2c(=O)[nH]c3ccc(Oc4ncccn4)cc3c2=O)c1)c1ccc(Cl)cc1
inactive: [8] 41.6% | [2] 43% | [3] 71.5% | [4] 28% | [5] 39.2% | [6] 81.7% | [7] 15.3%

NCCCOc1cc(Cl)ccc1NC(=O)c1cc2ccccc2cc1OCCCN
active: [1] -70.5% | [2] -68.5% | [3] -92% | [4] -93.9% | [5] -97.3% | [7] -94.9%

Clc1ccc(N/N=C(/c2ccccc2)c2ccccn2)nc1
active: [4] -1.28% | [5] 5.31%
inactive: [8] 55% | [2] 57.3% | [3] 44.8% | [6] 45.1% | [7] 43.2%

CCOC(=O)c1sc(NS(=O)(=O)c2ccccc2)nc1C
inactive: [1] 111% | [2] 126% | [3] 111% | [4] 96.2% | [5] 57.9% | [6] 27.5% | [7] 129%

C=CC1CN2CCC1CC2C(O)c1ccnc2ccc(OC)cc12 (stereo unspecified)
inactive: [1] 102% | [2] 100% | [3] 105% | [4] 91% | [6] 155% | [7] 112%

CCN(CC)c1ccc2nc3ccc(N=Nc4ccc(O)cc4)cc3[n+](-c3ccccc3)c2c1
active: [4] -13.8%
inactive: [1] 32.7% | [2] 48.6% | [6] 62.8% | [7] 34.8%

NCCCOc1cc2ccccc2cc1C(=O)Nc1ccc(Cl)cc1OC(=O)c1cc2ccccc2cc1OCCCN
active: [1] -55.9% | [2] -76.9% | [3] -94.9% | [4] -78.9% | [5] -92.6% | [7] -96.5%

O=C(Nc1ccc(-n2cc(-c3ccncc3)c(-c3ccc(Cl)c(O)c3)n2)cc1)c1cc(C(F)(F)F)cc(C(F)(F)F)c1
inactive: [1] 47.9% | [2] 52.5% | [3] 81.4% | [4] 30.3% | [5] 33.6% | [6] 74.2% | [7] 28%

Cc1ccc(C(=O)Nc2ccc(CN3CCN(C)CC3)c(C(F)(F)F)c2)cc1C#Cc1cnc(N)c2ccc(C#N)cc12
inactive: [8] 53.1% | [2] 10.8% | [3] 46.2% | [4] 74.2% | [5] 13.9% | [6] 93% | [7] 18.4%

COC(=O)c1cc(O)c2cc3c(cc2c1-c1cc(OC)c(OC)c(OC)c1)OCO3
active: [2] 2.84%
inactive: [1] 25.9% | [3] 17.8% | [4] 21.9% | [5] 20.8% | [6] 52.3% | [7] 25.7%

CCS(=O)(=O)N[C@@H]1O[C@H](COC(C)=O)C(OC(C)=O)[C@H](OC(C)=O)C1OC(C)=O (stereo partly specified)
inactive: [1] 90.7% | [2] 103% | [4] 103% | [5] 95.3% | [7] 106%

COc1ccc(C2CC(=O)c3c(O)cc(OC4OC(COC5OC(C)C(O)C(O)C5O)C(O)C(O)C4O)cc3O2)cc1O (stereo unspecified)
inactive: [1] 121% | [2] 102% | [3] 113% | [4] 95.1% | [5] 43.6% | [6] 129% | [7] 124%

O=[N+]([O-])c1ccc(-c2ncc(-c3ccc(O)cc3O)[nH]2)cc1
inactive: [1] 102% | [2] 121% | [3] 106% | [4] 90.3% | [6] 123% | [7] 112%

OC(c1ccccc1)(c1ccccc1)C(F)(F)F
inactive: [1] 92.1% | [2] 103% | [4] 104% | [5] 107% | [7] 92.3%

C=C[C@]1(C)C=C2C(=O)[C@@]3(O)OC[C@@]4(CCCC(C)(C)C43O)C2(O)C(O)C1 (stereo partly specified)
active: [3] -57.7% | [5] -79.6%
inactive: [1] 20.9% | [2] 60.2% | [4] 21% | [7] 89.4%

CC(=O)N1CCN(CCNC(=O)n2cc(-c3ccncc3)c(-c3ccc(O)c(Cl)c3)n2)CC1
inactive: [1] 112% | [2] 103% | [3] 130% | [4] 102% | [5] 111% | [6] 118% | [7] 103%

Cc1ccccc1-n1c(C)nc2cc(NC(=O)c3ccc(Cl)cc3)ccc2c1=O
inactive: [1] 29% | [2] 43.7% | [3] 86% | [4] 57.8% | [5] 74.8% | [6] 80.9% | [7] 76.6%

O=C1Nc2c(c(=O)n(-c3ccccc3)c3ccccc23)C(c2ccc(Cl)cc2)N1 (stereo unspecified)
inactive: [1] 91.5% | [2] 99.9% | [3] 98% | [4] 91.1% | [6] 61% | [7] 61.1%
